The values that follow come from PubChem BioAssay AID449762 (Southern Research Specialized Biocontainment Screening …, 2010).

By inhibition is commonly meant the drop in the measured response relative to a control, in per cent.

Out of some 330,000 compounds screened, about 1,900 (0.58%) were called active. Not shown: some 4% with an inconclusive outcome. Cut-off read from the data, not from the text of the source: inconclusive = inhibition above about 70% without an active follow-up result; inactive = below that. These entries were drawn from the full list. Measured potencies and affinities stand elsewhere.

This test in a line: M. tuberculosis growth inhibition, HTS (AID 449762).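 Note: bacterial growth assessed after seven days of incubation.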 As to conditions: M. tuberculosis H37Rv growth inhibition, 7H9 media; at 25 µM; active compounds read high.
With `Cc1cccc(/C=N\NC(=O)c2sccc2-n2cccc2)c1`, the inhibition is 0.5% (inactive).

For `COC(=O)C1=C(c2cccc(C#N)c2)C[C@@H]2CC[C@H]1N2C(=O)NCCc1ccccc1`, the inhibition was -2.69% (inactive).

For `NNC(=O)c1sccc1OCc1ccc(Cl)cc1Cl`, the inhibition was 39.9% (inactive).

On to `CNC(=S)NNC(=O)c1sccc1OCc1ccc(Cl)cc1Cl`, for which the inhibition is -1.67% (inactive).

In the case of `CC(C)CC(CO)N1CCN(C(=O)c2ccc(Cl)c(Cl)c2)CCC1=O` (stereo not drawn), the inhibition was -0.29% (inactive). As for `COc1ccc(NC(=O)c2nnn(CC(=O)Nc3ccccc3OC)c2N)c(OC)c1`, the figure is -1.76% (inactive); as for `Cn1cnnc1SCc1ccc(C(=O)N=Nc2c(O)n(C)c3ccccc23)cc1`, -4.97% (inactive). Consider `O=C(N=Nc1c(O)n(Cc2ccccc2)c2ccccc12)c1ccc(O)cc1`, for which the inhibition was 8.8% (inactive). As for `CCCCCCC1CCC(C(=O)Nn2c(C)nc3ccccc3c2=O)CC1` (stereo not drawn), the figure is 12.2% (inactive); as for `Cc1nc2ccccc2c(=O)n1NC(=O)C1CC1`, 4.78% (inactive).

`COc1ccc(NC(=O)C2CC(c3c(F)cccc3Cl)=NO2)cc1` (stereo not drawn): the inhibition is 0.25% (inactive). As for `COc1ccc(OCCOc2cccc(C=C3C(=O)NC(=O)NC3=O)c2)cc1`, the figure is 21.3% (inactive); as for `O=C(COc1ccc(Cl)cc1)NCCNC(=O)c1cnccn1`, 5.05% (inactive). Next, `O=C(NCC(c1ccco1)N1CCc2ccccc21)C(=O)Nc1ccccc1F` (stereo not drawn): 8.05% (inactive). Regarding `CCCCOc1ccc(-c2nnn(CC(=O)Nc3ncc(CC(=O)OCC)s3)n2)cc1`, the inhibition is 4.47% (inactive). Take `CCC(C(=O)O)n1nnc(-c2ccc(-c3ccc(OC)cc3)cc2)n1` (stereo not drawn): the inhibition is 4.02% (inactive).

With `CC1Cc2ccccc2N1C(=O)CN1CCC(C(N)=O)CC1` (stereo not drawn), the inhibition is 0.29% (inactive). As for `Cc1ccc(CNC(=O)c2ccc3c(=O)[nH]c4c(C(=O)NCC5CCCO5)sc(=S)n4c3c2)cc1` (stereo not drawn), the inhibition is 6.08% (inactive). On to `O=C(NCc1ccccc1)c1ccc2c(=O)[nH]c3c(C(=O)NCC4CCCO4)sc(=S)n3c2c1` (stereo not drawn), for which the inhibition is 9.46% (inactive). As for `COC(=O)c1ccc(NC(=S)N2CCN(Cc3ccccc3Cl)CC2)cc1`, the figure is 3.97% (inactive); as for `COc1ccc(OC)c(NC(=O)CSc2nc(N3CCOCC3)nc(N3CCOCC3)n2)c1`, -13% (inactive); as for `COc1ccc(Nc2ncc3c(n2)CC(c2ccc(OC)cc2)CC3=O)cc1` (stereo not drawn), 5.93% (inactive). Regarding `COc1ccc(Nc2ncc3c(n2)CC(c2ccc(C)cc2)CC3=O)cc1` (stereo not drawn), the inhibition is 11% (inactive). Consider `CC(=O)c1c(COC(=O)c2cccc(C)c2)nc2ccccc2[n+]1[O-]`, for which the inhibition is -1.11% (inactive). Next, `CC(=O)c1c(N2CCCCC2)nc(=S)n(-c2ccccc2)c1C`: -9.27% (inactive); `CN1CCC(N(C)C(=O)c2ccc(Cl)c(S(=O)(=O)Nc3cc(Cl)ccc3Cl)c2)CC1`: -3.22% (inactive); `O=C(CCCN1C(=O)c2cccnc2C1=O)N1CC(=O)N(CCc2ccccc2)C(=O)C1`: 2.7% (inactive). For `CC1CCN(CCNC(=O)C2CCN(S(=O)(=O)c3cccc4nsnc34)CC2)CC1`, the inhibition was -5.73% (inactive). For `CO/N=C(\Cn1ncc(N2CCOCC2)c(Br)c1=O)c1ccc(Cl)cc1`, the inhibition is -12.1% (inactive).

As to `O=C(Cn1ncc(N2CCCC2)c(Cl)c1=O)c1ccc(Cl)cc1`, the inhibition was -5.18% (inactive). Next, `O=C(NCCC(=O)N1CCC2(CC1)NCCc1[nH]cnc12)c1cccc(C(F)(F)F)c1`: -1.8% (inactive); `CS(=O)(=O)Nc1ccc(C2=NN(C(=O)c3ccco3)C(c3ccccc3)C2)cc1` (stereo not drawn): 2.8% (inactive); `C=CCSC1=N/C(=C/c2ccsc2)C(=O)N1c1ccccc1`: -5.05% (inactive). Next, `Cc1cc(C)n(-c2ccc(C(=O)NCc3ccc4c(c3)OCO4)cc2)n1`: 8.5% (inactive); `Cc1cc(C)n(-c2ccc(C(=O)Nc3ccc4c(c3)OCO4)cc2)n1`: 12.7% (inactive); `COc1ccc(CCNC(=O)CCc2nc3sc4c(c3c(=O)[nH]2)CCCC4)cc1`: -1.73% (inactive).

With `CCCCC(CC)CO` (stereo not drawn), the inhibition is -4.02% (inactive).

Turning to `CCCCC(CC)COC(=O)CCCCC(=O)OCC(CC)CCCC` (stereo not drawn), the inhibition was 12.3% (inactive).

Regarding `Cc1csc(NC(=O)c2cccs2)n1`, the inhibition was -0.19% (inactive). As for `Nc1cc(N2CCCCCC2)c2nonc2c1[N+](=O)[O-]`, the figure is -8.43% (inactive). As for `Nc1ccc2nonc2c1[N+](=O)[O-]`, the inhibition is -0.05% (inactive). Turning to `COc1cccc2sc(N(CCN(C)C)C(=O)/C=C/c3cccs3)nc12`, the inhibition is 8.94% (inactive). For `Cc1cccc2sc(N(CCN(C)C)C(=O)/C=C/c3cccs3)nc12`, the inhibition is 51.5% (inactive). Next, `CN(CC(=O)Nc1ccc(S(=O)(=O)N2CCCC2)cc1)Cc1ccc(Cl)cc1Cl`: -3.94% (inactive); `O=C(CCC(=O)N(CC(=O)NC1CCCC1)Cc1ccc(F)cc1)Nc1nccs1`: 7.88% (inactive). Consider `O=C(NC1CC1)c1cccc(S(=O)(=O)Nc2ccccc2F)c1`, for which the inhibition was -4.2% (inactive). On to `CCN(CC)c1ccc2cc(-c3nc4ccccc4[nH]3)c(=O)oc2c1`, for which the inhibition was 4.76% (inactive). Turning to `CCN(CC)c1ccc(/C=N/Nc2nc3ccccc3[nH]2)c(O)c1`, the inhibition is 19.6% (inactive). For the compound `O=c1c2oc3ccccc3c2[nH]c(=S)n1-c1ccc(F)cc1`, the inhibition is 0.38% (inactive). For the compound `Cc1ccc(C2Oc3ccccc3C3=C2C(c2cccs2)n2ncnc2N3)cc1` (stereo not drawn), the inhibition was 55.2% (inactive). Next, `Fc1ccc(C2C3=C(Nc4ncnn42)c2ccccc2OC3c2ccncc2)cc1` (stereo not drawn): -5.07% (inactive); `C/C=C\C=C\C(=O)N1CC2(CC(c3cccc(NC(=O)COc4ccc(Cl)cc4)c3)=NO2)C[C@H]1C(N)=O` (stereo partly drawn): 23.8% (inactive); `COc1c(C)cc(C(=O)C2CCCN(Cc3ccc(Oc4ncccn4)cc3)C2)cc1C` (stereo not drawn): 7.33% (inactive).

In the case of `COc1cccc(C(=O)C2CCCN(Cc3ccccn3)C2)c1` (stereo not drawn), the inhibition is 33.9% (inactive).

Take `COc1ccc(N2CCN(CCNC(=O)c3ccc(NC(=O)C4CCCO4)cc3)CC2)cc1` (stereo not drawn): the inhibition was -2.8% (inactive). As for `CC1CCN(C2=NC(=O)/C(=C/c3cn[nH]c3-c3ccccc3)S2)CC1`, the figure is 12.8% (inactive); as for `O=C1N=C(N2CCCC2)S/C1=C\c1cn[nH]c1-c1ccccc1`, -6.16% (inactive); as for `CCOC(=O)c1[nH]c2c(c1-c1ccccc1)C(=O)CC(c1ccccc1)C2` (stereo not drawn), 3.2% (inactive).
